Shown are actives, neighbours in structure and some others; about 10% of the full set was active somewhere.
GPT2 inhibitor: Primary qHTS assay for inhibitors of Glutamate pyruvate transaminase 2 (GPT2). Alanine aminotransferase 2 (Homo sapiens), Q8TD30. 100,000 compounds, 0.25% hits. Potency, µM (titrated, usually from 57.7 µM), for inactives: at the top dose activity change, negative = inhibition, usual class: inhibitors. AID 1671188, 2021. Recombinant GPT2, coupled pyruvate oxidase/HRP Amplex Red fluorescence; also: nearly all actives have a fitted effect of over 60% in size
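GPT2 10ng/uL, a-KG 250uM, L-Ala 2mM, HEPES pH7.5 + 0.0001% Tween; 30 min RT. Then Amplex mix (PO/HRP/ThPP), 30 min RT dark, fluorescence. AOA 50uM used as positive control.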
hNpr1 antagonist: Natriuretic polypeptide receptor (hNpr1) antagonism - Primary qHTS; HEK293 hNpr1 GloSensor cGMP, ANP-stimulated luminescence; Potency, µM (titrated, usually from 46.3 µM), for the others: top-dose activity change, negative = inhibition, actives largely listed as inhibitors; 76,000 compounds, 1.6% hits; calls by dose curve; also: nearly all actives have a fitted effect of over 60% in size
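Compound pre-incubated 30 min at room temperature on GloSensor-loaded HEK293 cells stably carrying hNpr1 and the pGS-40F cGMP biosensor. Stimulation uses hNppA at 0.1 nM final; luminescence is taken at baseline and 20 min post-agonist.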
HEK293 tox: Cytotoxic Profiling in HEK 293 Cell Line of Diverse Libraries Using Quantitative High-Throughput Screening; HEK 293 viability, ATP luminescence (CellTiter-Glo), 48-72 h; Potency, µM (highest dose often 115 µM), inactives show at the top dose activity change, negative = cytotoxicity, hits mostly inhibitors; 94,000 compounds, 6.6% hits; AID 1345083, 2018; also: nearly all actives have a fitted effect of over 60% in size
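qHTS cytotoxicity; HEK 293, 250 cells/well; compound pinned; 48 or 72 hr, 37 degree Celsius, 5% CO2, 95% humidity; CellTiter-Glo, 10 min RT; luminescence (ATP).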
Luciferase inh: Firefly luciferase inhibition profiling of diverse chemical library using quantitative high-throughput screening | purified P. pyralis luciferase, luminescence, biochemical | 76,000 compounds, 2.5% hits | Potency, µM (highest dose often 115 µM), actives largely listed as inhibitors; also: nearly all actives have a fitted effect of over 65% in size
Target sequence (P08659 whole entry, looked up): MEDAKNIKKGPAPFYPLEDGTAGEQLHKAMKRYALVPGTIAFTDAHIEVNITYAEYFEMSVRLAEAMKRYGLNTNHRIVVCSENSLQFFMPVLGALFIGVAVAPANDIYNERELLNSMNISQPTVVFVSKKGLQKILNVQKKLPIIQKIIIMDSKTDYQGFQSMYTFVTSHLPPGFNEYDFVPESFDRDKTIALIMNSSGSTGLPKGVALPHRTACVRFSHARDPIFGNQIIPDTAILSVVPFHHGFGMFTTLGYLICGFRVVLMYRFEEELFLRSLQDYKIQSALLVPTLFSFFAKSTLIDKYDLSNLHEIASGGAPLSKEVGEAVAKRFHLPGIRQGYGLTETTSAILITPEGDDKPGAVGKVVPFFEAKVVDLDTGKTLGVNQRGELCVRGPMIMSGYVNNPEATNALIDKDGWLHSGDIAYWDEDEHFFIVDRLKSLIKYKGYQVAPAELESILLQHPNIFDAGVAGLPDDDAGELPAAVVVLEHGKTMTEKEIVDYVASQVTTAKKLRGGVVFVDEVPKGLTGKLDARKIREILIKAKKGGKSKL
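Purified 10nM P. pyralis luciferase with 10uM D-luciferin and 10uM ATP in 50mM Tris acetate pH 7.5, 10mM Mg acetate, 0.01% Tween-20, 0.05% BSA. qHTS titration; luminescence read by CCD imager.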
NIH3T3 tox: Cytotoxic Profiling in NIH 3T3 Cell Line of Diverse Libraries Using Quantitative High-Throughput Screening | 94,000 compounds, 4.3% hits | NIH 3T3 viability, CellTiter-Glo ATP luminescence, 48-72 h | Potency, µM (highest dose often 96.7 µM), for the others: top-dose activity change, negative = cytotoxicity, most hits filed as inhibitors | AID 1345082, 2018; also: nearly all actives have a fitted effect of over 55% in size
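Luminescent ATP readout (CellTiter-Glo, 10 min RT) after 48 or 72 hr compound exposure of NIH 3T3 cells seeded at 400 cells/well in 1536-well format; quantitative HTS.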
An asterisk follows results filed as active; i = inactive; ? = inconclusive; / = no result shown; ! = not active in a repeat; [ ] = another dose, or the depositor's remark. Unless noted, calls follow the shape of the dose curve; as a rule, active = well fitted curve in the direction sought with a large enough effect; inconclusive = small, poorly fitted or top-dose-only effect, or another doubt; inactive = no such curve, though single readings can be large; an effect the other way counts as inactive or inconclusive. % is scaled to controls: 0 for no effect and ±100 for the full control effect; potency is read from the fitted curve at half-maximal effect.

SMILES | GPT2 inhibitor | hNpr1 antagonist | HEK293 tox | Luciferase inh | NIH3T3 tox
O=C(c1ccc2ccccc2n1)N1CCN(C(=O)c2nnn3c2COC(c2ccccc2)C3)CC1 (centres undefined) | i | -8.6% | -33.0% | i | -7.1%
Cc1nn(-c2ccc(C(F)(F)F)cc2)c(C)c1[C@@H]1C=C[C@@H](NC(=O)c2ccc(N(C)C)cc2)C1 | -14.1% | -14.2% | ? | ? | ?
O=C(C1CC1)N1CCC(C(=O)N2CCC(N3Cc4ccccc4C3=O)CC2)CC1 | -2.1% | / | -10.3% | / | -15.4%
COc1ccc(C(=O)NC2CCN(c3cc(-c4ccc(Cl)cc4)[nH]n3)C2)cc1F (centres undefined) | -14.6% | -7.3% | 39.8µM* | i | ?
COc1cccc(-c2cc3c(=O)n(CCNC(=O)COc4ccccc4)ccn3n2)c1 | -0.9% | -23.0% | -23.3% | 25.1µM* | -20.2%
CC(=O)Nc1ccc(CC(=O)NCCc2noc(-c3ccccc3)n2)cc1 | i | / | i | / | -17.0%
OCC1CN(c2ncccn2)CC12CCN(Cc1ccc3cc[nH]c3c1)CC2 (centres undefined) | -1.8% | 6.4% | -14.5% | i | 1.9%
Cc1cc(C(=O)N2CCCC(C(=O)Nc3cccc(-c4cc5ccccc5[nH]4)c3)C2)nn1C (centres undefined) | i | -6.3% | 31.6µM* | ? | ?
CCCn1cc(-c2ccnc(NC3CCN(Cc4cccnc4)CC3)n2)c(C)n1 | 4.5% | ? | 28.2µM* | i | ?
O=[S+]([O-])(NC1CN(c2ccnc3ccnn23)C1)c1ccccc1 | 1.7%[88.5 µM] | / | -27.8%[172 µM] | / | ?
CCCC(=O)Nc1cc(-c2ccccn2)nn1-c1ccccc1 | -1.9%[88.5 µM] | / | -3.3%[172 µM] | / | -13.6%[138 µM]
O=C(NCC1CCOCC1)c1cnc2n[nH]c(-c3ccccc3)c2n1 | 2.1%[88.5 µM] | 3.8%[70.6 µM] | ? | i | 79.4µM*
Cc1cc(NC(=O)C2CCN(C(=O)c3ncn4c3COC(c3ccc(F)cc3)C4)CC2)ccc1F (centres undefined) | 3.8% | -4.0% | -13.3% | 22.4µM* | -12.0%
O=C(C1CCN([S+](=O)([O-])c2cccc(C(F)(F)F)c2)CC1)N1CCC(c2nc3ccncc3[nH]2)C1 (centres undefined) | i | / | -6.8% | / | -2.9%
O=C(c1cccc2[nH]ccc12)N1CC(Oc2cccc(-c3nc(-c4ccccc4)no3)c2)C1 | i | 1.0% | 35.5µM* | ? | ?
O=C(NC1CCN(C(=O)c2ccc(-c3cncnc3)cc2)CC1)c1ccc(Cl)nc1 | i | / | -21.1% | / | -21.1%
O=C(C1CCOC1)N1CC(Oc2ccc(-c3nc(-c4ccccc4)no3)cc2)C1 (centres undefined) | 4.0% | 3.16µM* | ? | 14.1µM* | ?
COCCCn1c(=O)c(C(=O)N2CCN([S+](=O)([O-])c3cccs3)CC2)nc2cccnc21 | 1.0% | / | -17.6% | / | -20.8%
CC(=O)N1CC(CN2C(=O)c3c(c(C)nn3-c3ccccc3)C2C)C1 (centres undefined) | / | / | ? | / | -28.7%
Cc1noc(C)c1-c1cc2cc(CN(C)C)oc2c(N2CCN(Cc3ccccc3)CC2)n1 | ? | -3.3% | 50.1µM* | i | 35.5µM*
COc1ccc(-c2cc(C[C@@H]3CC[C@H](O)[C@@H](CNC(=O)Nc4ccccc4OC)O3)no2)cc1 | -7.2% | -9.1% | ? | i | ?
N#Cc1ccc(C(=O)N2CCC(n3cc(-c4nc(C5CC5)no4)nn3)C2)cc1 (centres undefined) | i | ? | ? | i | -24.3%
CC(C)(C)OC(=O)N1CC(Nc2cccc(Oc3ccccc3)c2)C1 | -3.1% | / | ? | / | ?
O=C(Nc1cccc(Cl)c1)C1CCCN(Cc2cccc(-c3ccc(F)cc3F)c2)C1 (centres undefined) | -2.2% | / | ? | / | ?
N#Cc1cccc(CN2CCCC(c3nc4ccc(F)cc4c(=O)[nH]3)C2)c1 (centres undefined) | i | -5.9% | 44.7µM*! | i | ?
SMILES | GPT2 inhibitor | hNpr1 antagonist | HEK293 tox | Luciferase inh | NIH3T3 tox
COc1ccc(F)cc1-c1cccc(C(=O)NCCNC(=O)N(C)C)c1 | -7.9% | / | ? | / | ?
COc1cc2c(cc1OC)CN(C(=O)C[C@@H]1CCNC[C@@H]1Cc1cc(-c3ccccc3)on1)CC2 | 2.7% | 3.7% | 79.4µM* | i | ?
CC(C)CNC(=O)c1ccc2c(c1)NC(C)(COc1ccc3[nH]ccc3c1)CO2 (centres undefined) | -0.7%[88.5 µM] | -17.4%[70.6 µM] | ? | i | 89.1µM*
CN(C)CCOCC1(C)COc2ccc(C(=O)Nc3cccc(Cl)c3)cc2N1 (centres undefined) | -16.1%[88.5 µM] | -12.9%[70.6 µM] | 63.1µM* | 44.7µM* | 44.7µM*
O=C(c1sccc1Cl)N1CCn2nc(C(O)c3ccccc3)cc2C1 (centres undefined) | -11.9% | 3.2% | -2.0% | i | -16.8%
Cc1cc(N2CCC3(CCCN(CC4CCC4)C3=O)C2)nc2ccccc12 (centres undefined) | 4.0% | -0.7% | 31.6µM* | i | ?
N#Cc1cc(CN2CCCC(C(=O)Nc3cccc(-c4ccc(F)cc4)c3)C2)c[nH]1 (centres undefined) | -9.1% | -24.9% | 25.1µM* | i | 17.8µM*
C[S+](=O)([O-])N1CCC(Cn2ccc3c(N4CCOCC4)nc(-c4cccc5[nH]ncc45)cc32)CC1 | -1.9% | -16.9% | ? | i | 10µM*
O=C(NCC1CC1)c1ccc2nnc(-c3cc[nH]c3)n2c1 | 1.1%[88.5 µM] | / | i | / | -25.7%[138 µM]
COc1ccc(C(=O)Nc2nc3c(s2)C[C@@H]2[C@](C)(CO)[C@H](O)CC[C@@]2(C)[C@@H]3CC(=O)NCc2ccco2)cc1 | -5.2% | 1.2% | 79.4µM* | i | ?
O=C1CC2(CCN(Cc3ccc(C(F)(F)F)cc3)CC2)Oc2ccccc21 | i | ? | 25.1µM* | i | ?
Cc1nn(-c2ccc(F)cc2)c(C)c1[C@@H]1C=C[C@@H](NC(=O)NC(C)C)C1 | 4.6%[88.5 µM] | ? | ? | 63.1µM* | ?
COc1cccc(N2C(=O)NC(=NC3CCCC3)C23CCCN(CC2CC2)C3)c1 (centres undefined) | i | / | ? | / | ?
O=C(O)c1cccc(-c2ccc(OC(F)(F)F)cc2)c1 | i | / | -23.6%[172 µM] | / | -0.8%[138 µM]
O=C(Nc1cccnc1)[C@@H]1C[C@H](c2ccc(F)cc2)N(Cc2ccccc2Cl)C1 | -5.0%[88.5 µM] | -24.1%[70.6 µM] | 39.8µM* | i | 44.7µM*
CCOC(=O)c1cc2cc(NC(=O)C3=CC(C)(C)Oc4ccc(OC)cc43)ccc2o1 | / | / | 44.7µM* | / | ?
COC(=O)[C@H]1[C@H]2C[C@H]3c4[nH]c5ccccc5c4CCN3C[C@H]2CC[C@@H]1O | i | / | / | / | /
O=C(C1CC1)N1CCCN(c2ccc3nnc(-c4ccccc4)n3n2)CC1 | / | / | i | / | -7.8%

From PubChem
